From PubChem BioAssay
In the library only some 2.4% were active in any assay of this set; here they are far more common.
TDP1 block = inhibitors of human tyrosyl-DNA phosphodiesterase TDP1 | recombinant TDP1, AlphaScreen DNA substrate cleavage | Potency, µM (highest dose often 130 µM), for inactives: at the highest dose activity change, negative = inhibition, hits mostly inhibitors | 350,000 compounds, 0.28% hits | AID 485290; note: % is set by controls: 0 for no effect and ±100 for the full control effect; nearly all actives have a fitted effect of over 40% in size
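Recombinant E. coli-expressed Tdp1 (1 nM) preincubated with compound 15 min at RT, then 5'-biotin/3'-phosphotyrosine-FITC DNA substrate (15 nM) added for 5 min. AlphaScreen beads (10 ug/ml) added, 10 min RT; tyrosine-FITC cleavage read as signal loss.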
12-LOX inh = blocks human arachidonate 12S-lipoxygenase. purified 12hLO, xylenol orange hydroperoxide absorbance. Potency, µM (highest dose often 108 µM), for the others: top-dose activity change, negative = inhibition, actives largely listed as inhibitors. 580,000 compounds, 1.1% hits; note: % is set by controls: 0 for no effect and ±100 for the full control effect
Target sequence (P18054 whole entry, looked up): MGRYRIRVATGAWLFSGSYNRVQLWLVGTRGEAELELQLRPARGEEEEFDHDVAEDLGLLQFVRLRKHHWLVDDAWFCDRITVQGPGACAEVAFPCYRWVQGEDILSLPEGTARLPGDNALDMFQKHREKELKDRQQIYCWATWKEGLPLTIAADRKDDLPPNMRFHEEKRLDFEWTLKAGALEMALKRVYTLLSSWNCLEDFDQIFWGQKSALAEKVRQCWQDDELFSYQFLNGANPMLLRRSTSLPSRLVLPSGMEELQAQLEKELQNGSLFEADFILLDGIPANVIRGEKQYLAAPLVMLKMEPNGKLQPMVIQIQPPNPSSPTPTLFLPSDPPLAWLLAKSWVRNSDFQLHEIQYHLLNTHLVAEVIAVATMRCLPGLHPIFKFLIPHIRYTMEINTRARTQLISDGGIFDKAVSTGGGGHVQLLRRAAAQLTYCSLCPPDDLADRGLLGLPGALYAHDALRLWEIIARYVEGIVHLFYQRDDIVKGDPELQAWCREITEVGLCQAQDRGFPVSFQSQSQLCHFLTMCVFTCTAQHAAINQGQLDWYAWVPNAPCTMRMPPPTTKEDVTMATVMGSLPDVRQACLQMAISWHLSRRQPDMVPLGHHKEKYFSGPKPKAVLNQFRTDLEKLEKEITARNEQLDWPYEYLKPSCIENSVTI
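Hydroperoxide product was detected by ferrous iron/xylenol orange as the 573 to 405 nm absorbance ratio. Arachidonic acid at 40 uM (final) was turned over for 30 min at room temperature by 150 nM human 12hLO, pH 7.0 Hepes buffer, after 15 min compound preincubation.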
Rango release inh = prevents RanGTP from dissociating the Rango-importin beta complex; O95149+P62826; Biochemical FRET Rango-importin beta, RanGTP-induced dissociation; Potency, µM (titrated, usually from 46.1 µM), without a hit: top-dose activity change, negative = inhibition; 340,000 compounds, 0.071% hits; calls by dose curve; note: % of control where 0% means no effect; nearly all actives have a fitted effect of over 45% in size
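Rango FRET biosensor (snurportin-1 IBB flanked by N-terminal EYFP and C-terminal CFP10) at 0.1 uM, with 0.25 uM importin beta in PBS, 1mM DTT, 0.02% Tween-20, 0.1% BSA. 0.6 uM Ran, 2mM GTP and 0.2 uM RCC1 were then added for 45 min at room temperature. Inhibition read as loss of FRET rise.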
Rango complex inh = Rango-importin beta binding inhibition. Rango CFP/YFP FRET sensor + importin beta, 45 min. Potency, µM (titrated, usually from 92.2 µM), inactives show at the top dose inhibition of complex formation. 340,000 compounds, 0.031% hits. AID 540263; calls by dose curve;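 note: 0% = DMSO wells and 100% = buffer wells lacking importin beta; nearly all actives have a fitted effect of over 15% in size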
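FRET biosensor Rango (snurportin 1 IBB between N-terminal EYFP and C-terminal Cerulean), 50 nM in PBS/1 mM DTT/0.02% Tween-20/0.1% BSA, preincubated 5 min RT with compound; 0.125 microM importin beta added, 45 min RT, CFP/YFP FRET ratio read.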
TSG101-PTAP inh = blocks PTAP/TSG101 interaction to inhibit HIV-1 budding; Fluorescence polarization, FITC-PTAP peptide / Tsg101 binding; Potency, µM (top dose mostly 115 µM), without a hit: at the top dose activity change, negative = inhibition, usual class: inhibitors; 340,000 tested, under 10 active; AID 493005; Q99816; active = well fitted inhibition curve with a large enough effect in the main read-out, with a control signal flat, not every such curve was filed as active; inconclusive = small, poorly fitted or top-dose-only effect, or effect the other way, or a change in a side signal; inactive = no such curve, though single readings can be large or run the other way; note: % of control where 0% means no effect
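FP read-out: FITC-PTAP peptide, 50 nM final, binding Tsg101 binding domain, 10 uM final; 20 min, r.t.; 10 mM HEPES pH 7.5, 0.15 M NaCl, 0.01% Tween 20, 3 mM EDTA, 0.1 mM TCEP.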
ClpP mod = qHTS Assay for Activators of ClpP | Potency, µM (doses to about 57.5 µM), inactives show at the top dose activity change, negative = active | purified B. subtilis ClpP, FRET peptide cleavage, 20 min | ATP-dependent Clp protease proteolytic subunit (Bacillus subtilis (strain 168)), P80244 | 340,000 compounds, 1.9% hits; active = well fitted falling curve with a large enough effect; inconclusive = small, poorly fitted or top-dose-only effect; inactive = no such curve, though single readings can be large or run the other way; note: the source files actives as falling curves though it sought activators and does not explain the sign; nearly all actives have a fitted effect of over 65% in size
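Purified B. subtilis ClpP, 10 microg/mL final in Tris/HCl pH8 with KCl, BSA, glycerol and Tween-20, cleaved an Abz/nitrotyrosine-quenched decapeptide. Fluorescence (ex 320, em 430) was read at 0 and 20 min at room temperature. Delta was normalized to 5.8 microM ADEP and DMSO/no-enzyme controls.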
An asterisk follows results filed as active. Unless noted, calls come from the whole dose curve; as a rule, active = well fitted curve in the direction sought with a large enough effect; inconclusive = small, poorly fitted or top-dose-only effect, or another doubt; inactive = no such curve, though single readings can be large; an effect the other way counts as inactive or inconclusive. Potency is the fitted concentration of half-maximal effect.

OCCOCCNc1ncnc2sc(-c3ccccc3)cc12 was read as TDP1 block -1%, 12-LOX inh -1%, Rango release inh -5%, Rango complex inh -1%, TSG101-PTAP inh -8% and ClpP mod 32µM*.
COc1cc(C(=O)Nc2ccc(-c3nnc(-c4ccco4)o3)cc2)cc(OC)c1OC was read as TDP1 block 4%, 12-LOX inh -23%, Rango release inh -15%, Rango complex inh 0%, TSG101-PTAP inh -3% and ClpP mod 14%.
Screening CCOC(=O)C(=O)Nc1ccc(OCC)cc1 returned 12-LOX inh -7%.
O=c1c2cc([N+](=O)[O-])ccc2sn1-c1ccccc1 was read as 12-LOX inh 0.25µM* and ClpP mod -3%.
`CCCc1c(O)c2ccccc2n(-c2ccccc2)c1=O` gave TDP1 block 2%, 12-LOX inh -5%, Rango release inh 14%, Rango complex inh -1%, TSG101-PTAP inh -8% and ClpP mod 5.6µM*.
For CCC(=O)NCCSCc1ccsc1 the results were 12-LOX inh -45%.
CCOc1cccc(-c2cc(C(=O)O)c3ccc(C)c(C)c3n2)c1 was read as 12-LOX inh 40µM*.
`CCOC(=O)c1[nH]c2ccc(C)cc2c1NC(=O)CNC` gave 12-LOX inh -3%.
COC(=O)c1cc(C#N)c(NCc2ccccc2)nc1C was read as TDP1 block 0%, 12-LOX inh 0%, Rango release inh -3%, Rango complex inh 1%, TSG101-PTAP inh -1% and ClpP mod 32µM*.
`COc1cc2c(cc1OC)C(c1cccc(Cl)c1Cl)CC(=O)N2` (stereo not drawn) gave TDP1 block 5%, 12-LOX inh 10%, Rango release inh 0%, Rango complex inh 0%, TSG101-PTAP inh -1% and ClpP mod 2%.
CC(C)NS(=O)(=O)c1ccc(C(=O)NCc2ccc(-c3nc4ccccc4s3)o2)cc1 was read as 12-LOX inh 25µM*.
Screening Cc1cc(Nc2cc(C)on2)n2ncnc2n1 returned TDP1 block 5%, 12-LOX inh 1.3µM*, Rango release inh -2%, Rango complex inh -2%, TSG101-PTAP inh -1% and ClpP mod 0%.
`N#Cc1ccc(-c2nc(C3CC(=O)N(c4ccc(Cl)cc4)C3)no2)cc1` (stereo not drawn) gave 12-LOX inh 13µM*.
`CCCn1nc(S(=O)(=O)N2CCCC2)c(C(=O)OCC)c1C` gave 12-LOX inh 11µM*.
COCC(=O)N1CCN(C(=O)Nc2ccccc2)C[C@@H]1C(=O)N[C@@H](Cc1ccc(OC)cc1)C(=O)OC was read as 12-LOX inh 1%.
Screening FC(F)(F)c1nnc2sc(-c3cccs3)nn12 returned TDP1 block 2%, 12-LOX inh 41%, Rango release inh -11%, Rango complex inh inconclusive, TSG101-PTAP inh -3% and ClpP mod 28µM*.
